Hits are enriched below; roughly 1.3% of the tested compounds scored in any of these assays.
p53 reactivator = qHTS assay for re-activators of p53 using a Luc reporter | H1299 p53-A138V BP100-luciferase reporter, luminescence, 24 h | Potency, µM (top dose mostly 92.2 µM), inactives show at the highest dose activity change, positive = activation, hits mostly activators | 0.063% of 320,000 active | AID 504706, 2011; note: potency is the fitted concentration of half-maximal effect; % of control where 0% means no effect; nearly all actives have a fitted effect of over 45% in size
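p53-null H1299 cells stably carrying temperature-sensitive p53-A138V and a BP100-luciferase reporter were pinned with compounds (4-point, 1:5 series) and held 24 hrs at 37 deg C. Luminescence was read 10 min after detection reagent.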
TCR act = Activators of T cell receptors: qHTS campaign; primary human leukocytes, anti-CD3, IL-2 HTRF, 48 h; Potency, µM (series often up to 9.22 µM), for inactives: top-dose activation of IL-2 secretion, most hits filed as activators; 330,000 tested, under 10 active; AID 504894, 2011; note: % of control where 0% means no effect
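TCR engagement came from a-CD3 beads alone, with compounds added to primary human leukocytes for 48 hr. Secreted IL-2 bridged europium cryptate- and d2-labelled anti-IL-2 antibodies, giving FRET emission at 665nm after 320nm excitation.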
Mito fusion yeast = qHTS Assay for Small Molecule Inhibitors of Mitochondrial Division or Activators of Mitochondrial Fusion. S. cerevisiae fusion-defective mutant growth rescue, CellTiterGlo 48 h. Potency, µM (top dose mostly 46.1 µM), without a hit: at the top dose growth rescue (activation), usual class: activators. 0.23% of 320,000 active. AID 485298, 2010; note: potency is the fitted concentration of half-maximal effect; % of control where 0% means no effect; nearly all actives have a fitted effect of over 45% in size
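S. cerevisiae fusion-defective temperature-sensitive mutants (e.g. fzo1-1, mgm1-5) grown 48 h at 37C in YPEG (ethanol/glycerol non-fermentable) medium with 23 nl compound per well; growth rescue read as CellTiterGlo luminescence.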
BRCA1 expr up = qHTS Assay to Identify Small Molecule Activators of BRCA1 Expression. MCF7-BRCA1-FFLuc reporter, luminescence, 48 h; response scale: scaled: vehicle 0%, 10 µM genistein 100%. 1.1% of 380,000 active. AID 624202, 2012. Potency, µM (doses to about 46.1 µM), without a hit: at the highest dose activation, actives largely listed as activators; note: potency is the fitted concentration of half-maximal effect; nearly all actives have a fitted effect of over 80% in size
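Reporter cells (MCF7, BRCA1 promoter-firefly luciferase) received library compounds across a concentration series for 48 h. End-point luminescence was measured and concentration-effect curves derived after normalization.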
IL2 activator = qHTS of IL-2 Activators; 0.065% of 360,000 active; IL-2 activation reporter assay, cell-based qHTS; stimulated with anti-CD3/CD4/CD28 beads; in transgenic mouse T cells; activation, % (series mostly up to about 46 µM); in the data active = activation above about 50%; inconclusive = mostly about 30% to 49%; note: 0% is about no effect
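Unstimulated transgenic mouse T cells; 60-min compound exposure; bead-based TCR/CD4/CD28 stimulation; 18 h culture, 37 degrees C; dual fluorescence (EGFP, DsRed) plate cytometry.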
The depositor's hits bear a star; ? = inconclusive; · = no result given; ! = not active in a repeat; [ ] = remark or other dose. Unless noted, calls come from the whole dose curve; as a rule, active = well fitted curve in the direction sought with a large enough effect; inconclusive = small, poorly fitted or top-dose-only effect, or another doubt; inactive = no such curve, though single readings can be large; an effect the other way counts as inactive or inconclusive.

SMILES | p53 reactivator | TCR act | Mito fusion yeast | BRCA1 expr up | IL2 activator
Cc1ccc(-c2nnc(N3CCN(C(=O)COc4cccc(C)c4)CC3)c3ccccc23)cc1 | -2% | -10% | 13µM* | -47% | -5
C/C(=N\NC(=O)c1ccccc1)c1ccccc1F | -5% | -8% | -2% | ? | -4
O=C(/C=C/c1ccccc1Cl)NCCc1ccccc1 | ? | -2% | 5% | 11µM* | 1
COc1cccc2[nH]c(=O)c(-c3ccccc3)cc12 | ? | 2% | 4% | 3.2µM* | -4
CC(=O)Nc1cccc(NC(=O)c2ccc3[nH]c(C)c(C)c3c2)c1 | 13% | 9% | 0% | 10µM* | -3
CCc1ccc(C(=O)Nc2ccc3nc(C)ccc3c2)cc1 | ? | 2% | 1% | 3.2µM* | -3
C[C@]12CCC3c4ccc(O)cc4CCC3C1CC/C2=N\N (stereo not given in full) | · | -4% | · | -26% | 0
O=C(c1cccs1)N1CCc2ccccc21 | · | · | 4% | 7.9µM* | -2
Cc1ccc(C)c(Cn2c(SCC(=O)N(C)Cc3ccccc3)nc3ccccc32)c1 | · | · | · | -1% | ·
C=C(C)Cn1cnc2c(oc3nc4c(cc32)CCCC4)c1=O | 14% | 4% | -11% | 5.6µM* | 0
Cc1ccc(S(=O)(=O)n2nc(-c3ccccc3)nc2NCc2ccc(Cl)cc2)cc1 | · | · | · | 0% | ·
CC(C)n1cc(/C=C/c2cc[n+](C)cc2)c2ccccc21 | -1% | 1% | -3% | -41% | 295*
Cc1csc(SCC(=O)Nc2nccs2)n1 | 1% | 2% | -1% | -5% | 5
O=c1cc(-c2ccc(O)cc2)oc2ccccc12 | 4% | 6% | -6% | ? | -1
O=C(c1ccccc1)c1cc2cc(Cl)ccc2[nH]1 | ? | 11% | -32% | 10µM* | -1
CC(=O)c1cccc(NC(=O)Nc2ccc3c(c2)OCO3)c1 | 25% | 8% | -1% | 11µM* | 1
COc1ccccc1C(=O)NCC(=O)Nc1ccc2c(c1)OCO2 | -1% | -2% | -4% | 0% | 0
O=C(Cc1ccccc1)Nc1ccc(CN2CCOCC2)cc1 | ? | · | 6% | 10µM* | -1
S=C(NCCc1c[nH]c2ccccc12)NC1CCCC1 | 2% | -7% | -3% | 18% | 1
Cc1cc(C(=O)CSc2ccc3c(c2)OCCO3)c(C)n1C1CC1 | ? | 12%[46.1 µM] | 10% | 11µM* | -4
COc1ccc(Br)cc1Cn1nnc(C(=O)Nc2cccc(SC)c2)c1N | · | · | · | -36% | ·
O=C1CC(c2ccc(Cl)c([N+](=O)[O-])c2)c2ccc3ccccc3c2N1 (stereo not given) | -17% | 7%[46.1 µM] | 13µM* | -64% | 0
CC(=O)c1ccc(NC(=O)C2(c3ccccc3)CC2(Cl)Cl)cc1 (stereo not given) | 5% | 0% | 3% | 10µM* | 0
CCOC(=O)COn1c(-c2cccc(Cl)c2)nc2ccc([N+](=O)[O-])cc21 | ? | 1% | 4% | 7.1µM* | -3
O=C(Nc1nc2ccccc2[nH]1)Nc1ccccc1F | 11µM* | -2% | -8% | ? | 0
SMILES | p53 reactivator | TCR act | Mito fusion yeast | BRCA1 expr up | IL2 activator
CC1(C)CC(=O)/C(=N/Nc2ccc(Cl)cc2)CO1 | 20% | -11% | -1% | 3.5µM* | 0
CN(C(=O)CSc1nc2ccc(NC(=O)c3ccco3)cc2s1)c1ccccc1 | · | · | · | 0% | ·
O=C(Nc1ccccc1)Nc1ccc(Nc2ccccc2)cc1 | · | 5% | · | 4µM* | 0
Nc1ccc(/C=C/c2ccnc3ccccc23)cc1[N+](=O)[O-] | · | · | · | 56% | ·
CC(=O)c1cccc(NC(=O)COc2ccccc2C(=O)Nc2ccccc2)c1 | · | · | · | -5% | ·
COc1ccc(C(=O)Nc2nc3ccccc3s2)cc1OC | -5% | -9% | 18% | 4.5µM* | 0
Brc1cccc[n+]1CCCCCC[n+]1ccccc1Br | · | · | · | -13% | ·
Cc1ccc(OC(=O)c2ccc(S(=O)(=O)N(C)C)cc2)c(-n2nc3ccccc3n2)c1 | ? | 6% | 2% | 13µM* | 26
CCN1C(=NCc2cccc(C(F)(F)F)c2)N[C@@H](c2cccc(C(F)(F)F)c2)C(C(=O)OC)=C1C | · | · | · | -68% | ·
Nc1nc2ccc(OC(F)(F)F)cc2s1 | · | -1% | 3.3µM*! | -8% | 0
O=c1c(-c2ccc(O)cc2)coc2cc(OC3OC(CO)C(O)C(O)C3O)cc(O)c12 (stereo not given) | ? | 0% | 2% | 8.9µM* | 3
COc1ccc2sc3ccccc3c(=O)c2c1 | 18% | 1% | -5% | 5.6µM* | -1
O=C(/C=C/c1ccc(F)cc1)NC(=S)Nc1ccccc1O | 12% | -7% | -7% | 13µM* | 1
COC(=O)c1ccc(NC(=O)Nc2ccc3c(c2)nc(C)n3C)cc1 | 8% | 2% | -5% | ? | 2
COc1ccc(CNC(=O)Cn2cccc2C(=O)c2ccccc2C)cc1 | ? | -4% | 3% | 9% | 1
CCOC(=O)c1cnc2ccccc2c1Nc1cccc(C(=O)O)c1 | 14% | 3% | 1% | -6% | 80*
O=C(CSc1ccc(Br)cc1)NC1CCCCCC1 | 28% | -10% | · | 71% | -5
Cc1nc2ccc(NC(=O)Cc3ccsc3)cc2s1 | 14% | 4% | -8% | 11µM* | 1
Cc1cc(C)cc(C(=O)NC(=S)Nc2ccc3c(c2)OCCO3)c1 | ? | 7%[46.1 µM] | 12% | ? | -5
COCCNC(=O)c1ccc2c3n(nc2c1)-c1ccc(Cl)cc1CO3 | 6% | 1% | 31% | ? | 0
CC(C)N(C(=O)COC(=O)c1ccc(Cl)c(S(N)(=O)=O)c1)C(C)C | -2% | -4% | 4% | 6% | -7
CCC(=O)Nc1ccc2c(c1)Cc1cc(NC(=O)CC)ccc1-2 | 3% | 10% | -5% | 15% | -3
COc1cc(OC)c(/C=C/c2ccc3ccccc3[n+]2[O-])c(OC)c1 | · | · | · | 0% | ·
O=S(=O)(c1ccc2c(c1)CCCC2)N1CCN(c2nc(-c3cccs3)nc3ccccc23)CC1 | · | · | · | 0% | ·
O=c1c2ccccc2nc(/C=C/c2ccc(Br)cc2)n1CCCO | 8% | 0% | ? | 1% | -4
COc1ccccc1-c1n[nH]nc1C1=CC(=O)C[C@H](c2ccc(F)cc2)C1 | · | · | · | -11% | 1
